Screening data (PubChem)
GPR151 ag: human GPR151 activation | Q8TDV0 | activation, % at 11.2 µM | 650,000 compounds, 1% hits | AID 1508602 | PathHunter beta-arrestin GPR151 cells, luminescence; in the data active means activation above about 4.9%;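 further: 0% = median of compound wells and 100% = cells with positive control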
MITF primary: inhibitors of human MITF | inhibition, % at 2.6 µM | AlphaScreen MITF homodimerization, bead proximity signal | O75030 | 650,000 compounds, 0.91% hits; in the data active means inhibition above about 50%;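 further: 0% = vehicle wells with protein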
TEAD-YAP block: TEAD-YAP interaction inhibition. HEK-TIYL cells, TEAD-Gal4/YAP UAS-luciferase luminescence. inhibition, % at 9.12 µM. 640,000 compounds, 1.4% hits; in the data active means inhibition above about 32%;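 further: 0% = median of test compound wells and 100% = reference inhibitor wells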
FBW7 act: activators of human E3 ligase FBW7. Q969H0. AlphaScreen FBW7–phospho-cyclin E peptide binding, activator screen. normalized activity (activation), % at 26.1 µM. 650,000 compounds, 0.13% hits; in the data active means normalized activity above about 1.9%;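 further: purified mutant Fbw7 with reduced substrate affinity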
GPR151 conf act: confirmation of human GPR151 activators | activation, % at 11.2 µM | shares compounds with GPR151 ag | GPR151 PathHunter beta-arrestin cells, luminescence, 90 min; % of EA-reagent control over plate median | AID 1508609 | 6,700 tested, under 10 active;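 active means mean percent activation across replicates above the confirmation screen cutoff of 4.91%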
GPR119 ag: counter-screen for GPR151 activators: effect on human GPR119. activation, % at 11.2 µM. 6,700 compounds, 0.3% hits. shares compounds with GPR151 ag. GPR119 PathHunter beta-arrestin cells, luminescence, 90 min; 0 = compound-well median, 100 = enzyme-acceptor control;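 active means mean percent activation in the counterscreen above 29.09%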;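 further: counterscreen on off-target GPR119 to flag nonselective hits from the GPR151 activator screen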
Target sequence (Q8TDV5 whole entry, looked up): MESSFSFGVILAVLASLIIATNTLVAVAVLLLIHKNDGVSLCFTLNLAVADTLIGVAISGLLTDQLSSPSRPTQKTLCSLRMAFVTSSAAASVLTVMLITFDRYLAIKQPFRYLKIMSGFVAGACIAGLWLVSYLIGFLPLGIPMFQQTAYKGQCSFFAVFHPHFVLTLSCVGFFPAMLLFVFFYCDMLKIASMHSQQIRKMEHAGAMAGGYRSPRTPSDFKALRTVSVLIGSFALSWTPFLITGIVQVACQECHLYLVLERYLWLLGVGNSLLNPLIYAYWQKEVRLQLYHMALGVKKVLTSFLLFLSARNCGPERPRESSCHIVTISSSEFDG
* hit, by the source's call; . = no result shown. An excerpt weighted towards active compounds, which were near 3.4% of everything screened.

SMILES | GPR151 ag | MITF primary | TEAD-YAP block | FBW7 act | GPR151 conf act | GPR119 ag
CC(=O)c1c(C)[nH]c(C(=O)N2CCN(c3ccccc3F)CC2)c1C | 0 | 6 | 4 | 0 | . | .
COc1ccc(OCCOC(=O)c2cc(=O)c3ccccc3o2)cc1 | -1 | 4 | -7 | 0 | . | .
CC(=O)c1cn(CC(=O)Nc2ccccc2)c2ccccc12 | 1 | -10 | 28 | 0 | . | .
CN1CCN(CCCCOc2cccc([N+](=O)[O-])c2)CC1 | 5.6* | -2 | 6 | 0 | 0 | 13
COc1ccccc1NC(=O)CSc1nnc(COc2ccc(C)cc2)n1C | 5.3* | 9 | 5 | 0 | -1 | -6
Oc1cccc(Nc2nc(NCc3ccco3)c3ccccc3n2)c1 | 1 | 15 | 11 | 0 | . | .
O=C(Nc1cccc2ccccc12)C1CC(=O)N(c2cccc(Cl)c2)C1 (stereo not given) | 6.9* | 7 | -1 | 0 | 0 | 6
COc1cc(OC)cc(C(=O)NC2C3CC4CC(C3)CC2C4)c1 (stereo not given) | 12* | -1 | 3 | 0 | 0 | -8
O=C(CCc1nnc(Cc2ccc3c(c2)OCO3)o1)NCCCC1CCCC1 | 6.9* | 0 | -2 | 0 | -1 | -1
COc1ccc(-c2c3c(=O)n(C)c(=O)n(C)c3cn2-c2cc(C)ccc2O)cc1 | 5.4* | 13 | -10 | 0 | 0 | 11
COc1cccc(C(=O)NCCCc2ccc(N(C)C)cc2)c1OC | 5.3* | 2 | -18 | 0 | -1 | -5
COc1cccc(CC2(CO)CCCN(Cc3cccc(OC)c3OC)C2)c1 (stereo not given) | 6.2* | 12 | 6 | 0 | 0 | -5
CC(=O)Nc1sc2c(c1C(c1ccccn1)N1CCN(CCO)CC1)CCCC2 (stereo not given) | -1 | -4 | -1 | 0 | . | .
C=CCOC(=O)c1cc(-c2ccc(/C=N/Nc3nn[nH]n3)o2)ccc1Cl | 5.0* | 15 | -21 | 0 | 1 | 3
CCCC1=NN2C(=N)/C(=C/c3ccc(N(C)C)cc3)C(=O)N=C2S1 | 1 | 7 | 2 | 0 | . | .
CCCCN1C(=O)c2ccc(C(=O)Nc3cc(Cl)ccc3C(=O)O)cc2C1=O | 7.2* | 3 | 8 | 0 | 0 | -1
COC(=O)c1c(NC(C)=O)c2c(C)c(C)sc2n1Cc1cccc(OC)c1 | 0 | -4 | 0 | 0 | . | .
COc1ccc(-c2cc(-c3ccccc3)nc(SCC(=O)Nc3c(Cl)cccc3Cl)c2C#N)cc1 | 0 | 3 | 2 | 0 | . | .
CCCOC(=O)CSC1=C(C#N)C(c2ccc(O)cc2)CC(=O)N1 (stereo not given) | 0 | 5 | -1 | 0 | . | .
CSCCNCc1ccc(OCC(O)CN2CCc3ccccc3C2)cc1 (stereo not given) | 1 | -12 | 5 | 0 | . | .
C=CCn1c(/N=C/c2ccc(OC)cc2)nc2ccccc21 | 5.0* | 6 | 5 | 0 | 2 | 12
CCCNC(=O)c1cncc(-c2ccc(C(=O)NC3CC3)cc2)c1 | 5.7* | 3 | -7 | 0 | 1 | 6
O=C(Nc1ccc(N2CCC(NCCN3CCNC3=O)CC2)cc1)C1CCCC1 | 6.3* | 1 | -13 | 0 | 0 | 0
CC(=O)Nc1cnn(-c2ccc(C(=O)N(C)Cc3ccc(Oc4ccccc4)cc3)cc2)c1 | 8.4* | 6 | 11 | 0 | 1 | 28
CN1CCN(NC(=O)CCN2C(=O)C3CC=CCC3C2=O)CC1 (stereo not given) | -1 | 2 | 6 | 0 | . | .
CCOC(=O)C1CCN(c2c(NCCN3CCOCC3)c(=O)c2=O)CC1 | 6.3* | 10 | 1 | 0 | -1 | -18
CN1CC(=Nc2nonc2N)N(C)C1=O | 0 | 8 | 2 | 0 | . | .
O=C(Nc1nc(SCc2ccc(F)cc2)ns1)c1cc(F)c(F)cc1Cl | 8.4* | -1 | 27 | 0 | 0 | -5
COc1ccc(N2N=C(C(=O)c3ccc(C)cc3)C(O)(O)C2=O)cc1 | -1 | 14 | -8 | 0 | . | .
Cc1ccc(N(CC(=O)NCc2ccco2)S(=O)(=O)c2ccc(Cl)cc2)cc1 | 1 | 10 | -4 | 0 | . | .
